{"source": "PubChem BioAssay (Tox21)", "note": "Results filed as inconclusive are left out. Activity calls are given as the source filed them. Calls come from the whole dose curve; as a rule, active = well fitted inhibition curve with a large enough effect in the repeat runs; inconclusive = weak or mixed curves; inactive = no such curve, though single readings can be large or run the other way. Non-standard residues stand in square brackets, D forms with d. Residues, ends and D or L forms follow the SMILES beside them. *: point of attachment. Sta = CC(C)C[C@H](N)[C@@H](O)CC(=O)O; Isovaleryl = CC(C)CC(=O)*"}
{"target": "Cytochrome P450 2D6 (Homo sapiens) (UniProt P10635)", "sequence (P10635 whole entry, looked up)": "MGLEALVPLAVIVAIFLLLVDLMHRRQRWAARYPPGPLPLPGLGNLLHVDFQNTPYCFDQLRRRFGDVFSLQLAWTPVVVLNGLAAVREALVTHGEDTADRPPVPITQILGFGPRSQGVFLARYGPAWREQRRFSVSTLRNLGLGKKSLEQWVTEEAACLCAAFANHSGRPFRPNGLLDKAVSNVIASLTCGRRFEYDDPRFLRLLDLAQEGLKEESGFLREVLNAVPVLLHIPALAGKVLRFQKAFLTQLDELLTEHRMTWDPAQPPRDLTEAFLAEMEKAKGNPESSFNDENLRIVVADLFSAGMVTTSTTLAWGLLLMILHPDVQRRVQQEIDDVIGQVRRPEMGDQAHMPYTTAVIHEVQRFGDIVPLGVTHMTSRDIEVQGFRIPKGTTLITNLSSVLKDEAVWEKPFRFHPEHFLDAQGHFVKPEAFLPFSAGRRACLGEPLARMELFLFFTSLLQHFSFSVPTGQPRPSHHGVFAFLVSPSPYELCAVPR", "assay": "Cytochrome P450 Family 2 Subfamily D Member 6 (CYP2D6) small molecule antagonists: luciferase reporter qHTS assay (AID 1671196); note: nearly all actives have a fitted effect of over 50% in size; note: potency is the fitted concentration of half-maximal effect; for activity change, negative = inhibition: % is set by controls: 0 for no effect and ±100 for the full control effect", "conditions": "P450-Glo CYP2D6 enzyme assay, luciferin luminescence, 1 h; series mostly up to 115 µM; activity change, negative = inhibition: at the top concentration", "description": "U.S. Tox21 Program National Center for Advancing Translational Sciences [NCATS] U.S. Environmental Protection Agency [EPA] National Institutes of Environmental Health Sciences [NIEHS] National Toxicology Program [NTP] U.S. Food and Drug Administration [FDA] Tox21 Assay Overview: Cytochrome P450 (CYP) enzymes are membrane-bound hemeproteins that play a key role in metabolism of drugs and xenobiotics. Evaluation of the effect of chemicals on CYP isozymes is useful to minimize the adverse drug reactions and toxicities in drug development process. Tox21 chemicals were tested for their effect on CYP enzyme activities by using P450-Glo (TM) screening systems (Promega Corporation, Madison, WI). These systems provide a luminescent method containing proluciferin substrates and are converted to luciferin products by CYP isozymes. The luciferin products formed are detected with a luciferin detection reagent, and the amount of light produced is proportional to CYP activity. P450-Glo (TM) CYP2D6 screening system (Catalog. No. V9890) was used to detect the compounds that interfere in CYP2D6 activity.\nTox21 Assay Protocol Summary: Two ul of enzyme-substrate mix was dispensed into medium binding white/solid 1536-well plates (Greiner Bio-One North America Inc., Monroe, NC) using a BioRaptr Flying Reagent Dispenser (FRD, Beckman Coulter, Brea, CA). […] The assay plates were incubated at room temperature for 10 min. Then 2 ul of NADPH regeneration solution was added to each well of the assay plates using an FRD and incubated at room temperature for 1 h. The reaction was stopped by adding 4 ul of detection reagent using an FRD and after 20 min incubation at room temperature the luminescence signal was measured using a ViewLux plate reader (Perkin Elmer, Shelton, CT). Data were expressed as relative luminescence units."}
{"smiles": "Cc1ccc(O)c(C(=O)c2ccccc2)c1", "Potency": "11.4 µM (active)"}
{"smiles": "O=C(O)/C=C(\\CC(=O)O)C(=O)O", "activity change, negative = inhibition": "-11.5% [at 53 µM] (inactive)"}
{"smiles": "C=CCCCCCCCCOC(C)=O", "activity change, negative = inhibition": "-8.26% (inactive)"}
{"smiles": "NC[C@H]1O[C@H](O[C@H]2[C@H](O)[C@@H](O[C@H]3O[C@H](CO)[C@@H](O)[C@H](N)[C@H]3O)[C@H](N)C[C@@H]2N)[C@H](N)[C@@H](O)[C@@H]1O", "activity change, negative = inhibition": "0.727% [at 23.6 µM] (inactive)"}
{"smiles": "COC(=O)c1ccc(NC(C)=O)cc1OC", "activity change, negative = inhibition": "-9.88% [at 53 µM] (inactive)"}
{"smiles": "CC(C)(C)OC=O", "activity change, negative = inhibition": "-0.991% (inactive)"}
{"smiles": "CC12CCCC=C1C(=O)OC2=O", "note": "(stereo not given)", "activity change, negative = inhibition": "-21.3% (inactive)"}
{"smiles": "C=CCCCCCCCCCCCCCC", "activity change, negative = inhibition": "-17.7% [at 23.6 µM] (inactive)"}
{"smiles": "NCC1CCC(C(=O)Oc2ccc(CCC(=O)O)cc2)CC1", "note": "(stereo not given)", "activity change, negative = inhibition": "0.306% [at 53 µM] (inactive)"}
{"smiles": "CNC(C)=O", "activity change, negative = inhibition": "-2.61% (inactive)"}
{"smiles": "CCCOc1ccc(C(=O)OCCN(CC)CC)cc1N", "Potency": "4.9 µM (active)"}
{"smiles": "Cc1cc(=O)oc2cc(O[C@@H]3SC[C@@H](O)[C@H](O)[C@H]3O)ccc12", "activity change, negative = inhibition": "3.95% [at 53 µM] (inactive)"}
{"smiles": "c1cc2ccc3ccc4ccc5cccc6c(c1)c2c3c4c56", "activity change, negative = inhibition": "0.702% [at 4.07 µM] (inactive)"}
{"smiles": "C=C(C)C(=O)OCCCC", "activity change, negative = inhibition": "-8.3% (inactive)"}
{"smiles": "CCCc1ncc(C(=O)O)s1", "activity change, negative = inhibition": "2.67% [at 53 µM] (inactive)"}
{"smiles": "O=C1c2ccccc2C(=O)N1CO", "activity change, negative = inhibition": "-1.54% (inactive)"}
{"smiles": "CC1(C)C(=O)C(C)(C)C1=O", "activity change, negative = inhibition": "-21.4% (inactive)"}
{"smiles": "CC(C)(C)c1ccc(N)cc1", "activity change, negative = inhibition": "-8.5% (inactive)"}
{"smiles": "CCc1ncc(C)[nH]1", "activity change, negative = inhibition": "-19.6% (inactive)"}
{"smiles": "O=S(=O)(O)CC(O)CCl", "note": "(stereo not given)", "activity change, negative = inhibition": "-4.08% (inactive)"}
{"smiles": "CN(C)c1ccncc1", "Potency": "31.7 µM (active)"}
{"smiles": "CC[C@@]1(c2ccccc2)NC(=O)N(C)C1=O", "activity change, negative = inhibition": "-55.3% [at 53 µM] (inactive)"}
{"smiles": "CCCC(C)C(O)CC", "note": "(stereo not given)", "activity change, negative = inhibition": "0.568% (inactive)"}
{"smiles": "CC(C)CC(=O)N[C@H](C(=O)N[C@H](C(=O)N[C@@H](CC(C)C)[C@@H](O)CC(=O)N[C@@H](C)C(=O)N[C@@H](CC(C)C)[C@@H](O)CC(=O)O)C(C)C)C(C)C", "note": "(Isovaleryl-VV[Sta]A[Sta]-OH)", "activity change, negative = inhibition": "-14.3% [at 53 µM] (inactive)"}
{"smiles": "C=C(C)C(=O)OCCOC1CC2CC1C1C=CCC21", "note": "(stereo not given)", "activity change, negative = inhibition": "-13.2% (inactive)"}
{"smiles": "CCOC(=O)CC", "activity change, negative = inhibition": "3.14% (inactive)"}
{"smiles": "COC(=O)C(c1ccccc1Cl)N1CCc2sccc2C1", "note": "(stereo not given)", "Potency": "17.4 µM (active)"}
{"smiles": "Cc1nnc(C(=O)NC(C)(C)c2nc(C(=O)NCc3ccc(F)cc3)c(O)c(=O)n2C)o1", "activity change, negative = inhibition": "-20.2% [at 53 µM] (inactive)"}
{"smiles": "CCCCc1ccc(Cl)cc1", "activity change, negative = inhibition": "-9.45% (inactive)"}
{"smiles": "CC(C)(C)OC(=O)c1ccccc1C(=O)O", "activity change, negative = inhibition": "-8.53% (inactive)"}
{"smiles": "C/C=C(\\C)C=O", "activity change, negative = inhibition": "-9.65% (inactive)"}
{"smiles": "CCCCN(CCCC)CCCCCCN(CCCC)CCCC", "Potency": "5.03 µM (active)"}
{"smiles": "CC(C)c1cc(C(C)C)cc(C(C)C)c1", "activity change, negative = inhibition": "-6.58% (inactive)"}
{"smiles": "CC(=O)OCC(=O)[C@@]1(O)CC[C@H]2[C@@H]3CCC4=CC(=O)C=C[C@]4(C)[C@H]3[C@@H](O)C[C@@]21C", "activity change, negative = inhibition": "-9.84% [at 53 µM] (inactive)"}
{"smiles": "CCN1CCN(C(=O)N[C@@H](C(=O)N[C@@H]2C(=O)N3C(C(=O)O)=C(CSc4nnnn4C)CS[C@H]23)c2ccc(O)cc2)C(=O)C1=O", "activity change, negative = inhibition": "-9.03% [at 53 µM] (inactive)"}
{"smiles": "CCCCCCCCCCCCCC(=O)OCC", "activity change, negative = inhibition": "-21.8% (inactive)"}
{"smiles": "O=S(=O)(O)c1cc(I)c(O)c2ncccc12", "activity change, negative = inhibition": "-7.99% [at 53 µM] (inactive)"}
{"smiles": "CCCCS", "activity change, negative = inhibition": "-1.11% (inactive)"}
{"smiles": "CCCCCCC(O)CO", "note": "(stereo not given)", "activity change, negative = inhibition": "2.14% (inactive)"}
{"smiles": "CSC(=O)c1cccc2nnsc12", "Potency": "35.6 µM (active)"}
